± gives the standard deviation of the averaged measurements. Over roughly 33,000 sequences, “E-score (rank enrichment, -0.5 to 0.5)” has its median near -0.0028; the highest 2% begin near 0.23. Only a selection was taken, and the highest values are over-represented in it overall.
These sequences were tested on 2Sb-muMax20 (muMax20 with two 1,3-bis(methyl)benzene Cys staples, A13C/A17C and Q88C/A92C, C-terminal Lys) (assay: PBM 8-mer E-score (E-score (rank enrichment, -0.5 to 0.5)); higher = stronger preferential binding).
Procedure: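 Protein binding microarray (universal PBM chip covering all 10-mers in fixed probe flanks) with chemically synthesized human Max(13-93) bHLH-LZ analogs (not full-length Max) bearing noncanonical residues (hArg, Tha, Aib, Nle at 65) and aromatic Cys staples. Read-out per 8-mer (and its reverse complement): E-score (rank-based enrichment, -0.5 to 0.5) and Z-score of median probe intensity.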

Row | Sequence | PBM 8-mer E-score
1 | ATACAACG | 0.252 ± 0.027
2 | AATATGAT | 0.252 ± 0.03
3 | GGCCCCAC | 0.103 ± 0.019
4 | CCAACGCC | -0.0186 ± 0.026
5 | GCGTACCA | -0.0976 ± 0.0064
6 | CACGTGCG | 0.39 ± 0.022
7 | AAATCGAC | 0.0123 ± 0.035
8 | TGCCCGAA | -0.0214 ± 0.05
9 | CCCCAACC | 0.131 ± 0.087
10 | TTACCCAA | 0.26885 ± 6.4e-05
11 | CCGATAGC | -0.195 ± 0.0074
12 | AATGGTGG | 0.0724 ± 0.034
13 | CACCCATG | -0.0354 ± 0.1
14 | CAGCACGC | -0.176 ± 0.048
15 | AGAGTACT | 0.0199 ± 0.063
16 | CTTCTTGC | -0.076 ± 0.029
17 | AAAACGTT | 0.189 ± 0.024
18 | ATGTAGTA | 0.268 ± 0.012
19 | ATAGGCAG | 0.165 ± 0.037
20 | CTCAATTA | 0.0698 ± 0.043
21 | TCCTGCGA | -0.0443 ± 0.016
22 | AGGGCGGC | -0.161 ± 0.057
23 | TCGCCCCA | 0.24 ± 0.018
24 | ACACGAGG | 0.0366 ± 0.063
25 | ACTATATC | 0.271 ± 0.019

Row | Sequence | PBM 8-mer E-score
26 | GGCCACGA | -0.0901 ± 0.0031
27 | CGAATGCC | -0.00354 ± 0.078
28 | ATTGGTTC | 0.0837 ± 0.026
29 | TCCCGCCA | -0.0896 ± 0.035
30 | GTTTCTTA | 0.0179 ± 0.046
31 | CCACTCAA | 0.199 ± 0.032
32 | CTATTAAA | 0.125 ± 0.055
33 | ATATAAAT | 0.2095 ± 0.00022
34 | AAAATATA | 0.178 ± 0.027
35 | ATTTGGGA | 0.209 ± 0.0036
36 | GATGAATC | 0.06 ± 0.071
37 | CACACCTG | -0.176 ± 0.087
38 | ATGGGGAC | 0.108 ± 0.083
39 | CCAACGAA | -0.0751 ± 0.0019
40 | CATATGGG | 0.252 ± 0.056
41 | GGGGGAAA | 0.0837 ± 0.028
42 | AGACAAAA | -0.00983 ± 0.042
43 | CAGCCCCA | 0.166 ± 0.062
44 | CGACGCAG | -0.238 ± 0.017
45 | CCATGCGA | 0.0911 ± 0.01
46 | AACAGTCC | -0.0613 ± 0.014
47 | ACGGACTG | -0.167 ± 0.011
48 | ACTTGGGG | 0.3507 ± 0.0032
49 | AAAGGTTA | 0.0976 ± 0.032
50 | ACTATAAG | 0.0622 ± 0.044

Row | Sequence | PBM 8-mer E-score
51 | CCATGTAC | -0.0138 ± 0.036
52 | AACATACA | 0.153 ± 0.061
53 | AGGTCCGA | -0.128 ± 0.028
54 | CAGTCCGC | -0.188 ± 0.055
55 | GGGTGTAA | 0.0984 ± 0.049
56 | CGATTGCA | -0.00806 ± 0.061
57 | ACATGTTA | 0.2525 ± 0.0013
58 | ATAAACAT | 0.246 ± 0.014
59 | AAAATGCT | 0.235 ± 0.0065
60 | AATACGTG | 0.0524 ± 0.012
61 | GTCGCGAA | -0.208 ± 0.09
62 | CGGCCCCG | -0.0779 ± 0.064
63 | TAGACGAA | -0.053 ± 0.022
64 | AAGTTTAC | -0.0181 ± 0.035
65 | ACGGAACT | -0.0318 ± 0.08
66 | GACTGCCA | -0.0667 ± 0.023
67 | ATATCTTC | 0.249 ± 0.029
68 | AACTGTCG | -0.138 ± 0.016
69 | ACCTATAA | 0.00571 ± 0.046
70 | CTAATTAA | 0.0454 ± 0.045
71 | AGTGTGGC | -0.0951 ± 0.025
72 | TGGTGTAA | 0.249 ± 0.037
73 | ACGACGAC | -0.124 ± 0.0076
74 | GACGTGAA | -0.272 ± 0.011
75 | AGACACAA | 0.00927 ± 0.0092

Row | Sequence | PBM 8-mer E-score
76 | ATAACACA | 0.236 ± 0.023
77 | ATATACTC | 0.173 ± 0.053
78 | ATACAAAA | 0.296 ± 0.014
79 | ATAACATA | 0.2304 ± 0.0015
80 | CATGCATC | 0.0655 ± 0.044
81 | GCAAATCA | -0.0255 ± 0.056
82 | AACGACAT | 0.126 ± 0.076
83 | ATAACTAA | 0.112 ± 0.031
84 | CCTAATTA | 0.0703 ± 0.012
85 | ACGGAGCA | 0.0531 ± 0.012
86 | ATGTAATA | 0.236 ± 0.065
87 | GATACAAA | 0.0261 ± 0.058
88 | AAGGCCCG | -0.159 ± 0.055
89 | ACTGAGCC | -0.209 ± 0.022
90 | CTGCTCTC | -0.0222 ± 0.021
91 | CAATAATA | 0.233 ± 0.066
92 | CTACAAGC | -0.00747 ± 0.0035
93 | AAAGCATG | 0.181 ± 0.039
94 | CTAACTAA | 0.0585 ± 0.065
95 | CAGTGAAG | -0.0862 ± 0.073
96 | AATACCCA | 0.272 ± 0.021
97 | ACCCCAGA | 0.156 ± 0.044
98 | GACAGGAC | -0.0924 ± 0.0031
99 | CCTTCACG | -0.013 ± 0.075
100 | AAACGTGT | 0.0274 ± 0.017

Row | Sequence | PBM 8-mer E-score
101 | ACTAGTAA | 0.231 ± 0.036
102 | CTGTAACA | -0.00643 ± 0.026
103 | CCTCGACG | -0.141 ± 0.026
104 | CGTGGGAC | 0.0245 ± 0.068
105 | ACCTAGGA | 0.0803 ± 0.054
106 | CAACGTGG | 0.11 ± 0.044
107 | CAAATTTC | 0.208 ± 0.085
108 | ACTGTTCT | 0.114 ± 0.014
109 | GCTGGCGA | -0.207 ± 0.015
110 | CAAACTGG | -0.0119 ± 0.034
111 | CTATCCCC | 0.121 ± 0.0091
112 | CTTTTGTA | 0.136 ± 0.035
113 | CCACATCC | 0.00851 ± 0.069
114 | AAGGGGCT | 0.276 ± 0.0072
115 | ATAAGACC | 0.114 ± 0.078
116 | AGTGGGGC | 0.0302 ± 0.058
117 | CTAAAGCC | 0.0237 ± 0.016
118 | AGTATATA | 0.334 ± 0.041
119 | ATGAGGTG | 0.103 ± 0.034
120 | AGTATATC | 0.106 ± 0.013
121 | GTGCACAC | -0.0164 ± 0.1
122 | ATGCCGCA | 0.0568 ± 0.0082
123 | ACAATTAC | 0.194 ± 0.031
124 | ATATATGC | 0.196 ± 0.029
125 | GATTCATA | 0.178 ± 0.02

Row | Sequence | PBM 8-mer E-score
126 | ATAACATC | 0.211 ± 0.049
127 | CTACCCCC | -0.0941 ± 0.072
128 | GCACACAA | 0.233 ± 0.012
129 | AGTTTATC | 0.182 ± 0.027
130 | AGTGGGTC | -0.178 ± 0.017
131 | AAATATGA | 0.247 ± 0.032
132 | ACAGGAGC | -0.00133 ± 0.025
133 | ATCGGGTG | -0.0686 ± 0.0025
134 | ATGAAATG | 0.277 ± 0.066
135 | CCCCTCCC | 0.297 ± 0.13
136 | ATCAATTA | 0.27 ± 0.01
137 | ATATATTA | 0.241 ± 0.036
138 | CAATGCTA | 0.00426 ± 0.07
139 | AATTGGAA | 0.00538 ± 0.0076
140 | CTGGACAC | -0.2589 ± 0.0024
141 | GATGGCAA | 0.242 ± 0.012
142 | GCCCTCAA | 0.0476 ± 0.024
143 | CCCCCTAA | -0.037 ± 0.031
144 | CCGCGCGC | 0.01 ± 0.0081
145 | ATCACCGA | -0.0646 ± 0.084
146 | ACCTCCCA | -0.0967 ± 0.065
147 | AAGTTAGC | 0.00664 ± 0.0061
148 | CAAAGGAA | 0.047 ± 0.054
149 | ATAATTTA | 0.235 ± 0.015
150 | AATCCCCA | 0.258 ± 0.01

Row | Sequence | PBM 8-mer E-score
151 | GGATTGTA | 0.156 ± 0.046
152 | ATTCATTG | 0.0825 ± 0.018
153 | ATGAAATC | 0.137 ± 0.039
154 | CGACGTGC | -0.0806 ± 0.038
155 | ATAAGAAC | 0.239 ± 0.022
156 | CAAGATAA | 0.253 ± 0.025
157 | ATGAGGCA | 0.0329 ± 0.044
158 | GGCCCGAC | -0.223 ± 0.016
159 | CGAAGCAA | -0.0083 ± 0.02
160 | CTGCACGC | 0.0673 ± 0.012
161 | AAAGTTTA | 0.249 ± 0.022
162 | CTTAAATA | 0.056 ± 0.014
163 | ACTGGGTG | 0.00505 ± 0.024
164 | CGTTTCTC | -0.0396 ± 0.11
165 | AATGCGTA | 0.192 ± 0.017
166 | AACATATA | 0.237 ± 0.031
167 | ACTGCGCC | -0.18 ± 0.0093
168 | CAGTAGGG | 0.111 ± 0.065
169 | ACAGTCAC | 0.0067 ± 0.018
170 | CCCGCGAG | 0.015 ± 0.026
171 | ACCAGGCC | -0.168 ± 0.022
172 | ACAACCAG | 0.144 ± 0.037
173 | CCCAACTA | 0.242 ± 0.0045
